Test results reported in PubChem BioAssay AID588405 (Sanford-Burnham Center for Chemical Genomics, 2011).
Hit rate of the full screen: of about 360,000 compounds, about 6,200 (1.7%) were called active. The sample holds actives, similar compounds and a random draw of the others, so the mix is not that of the screen. Unmarked numbers belong to inactive results.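 How the source made its calls: active means inhibition of at least 50% at 20 µM; inactive means the rest.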

Experiment: Peg3 promoter-driven luciferase inhibitors, primary screen, cell-based, HeLa, luciferase luminescence (AID 588405)
Conditions: HeLa PEG-Prom luciferase reporter, overnight, at 20 µM, hits give high values
Compound `COc1ccc(OC)c(NC(=O)c2cc(-c3cc(F)ccc3OCC3CCCO3)n[nH]2)c1` (centres undefined) has an inhibition of 25.5%. With `Cc1cccc(CNC(=O)c2sc(=O)n(Cc3ccccc3C)c2C)c1` the inhibition was 3.15%. Compound `Nc1ncnc2c1ncn2[C@@H]1O[C@H](C(=O)NCC(F)(F)F)[C@@H](O)[C@H]1O` has an inhibition of 4.09%. `CC(C)C[C@H]1CN([C@@H](Cc2ccccc2)CN2CCC[C@@H]2CN2C(=O)C(=O)NC[C@@H]2Cc2ccc(O)cc2)C(=O)C(=O)N1CCc1ccccc1` showed an inhibition of -8.17%. For `CCN1CCC(O)(/C=C/c2ccc(C)cc2)C(C(=O)/C=C/c2ccc(C)cc2)C1` (centres undefined), the inhibition was 97.7% (active). `Cc1ccc(-c2ccc(=O)n(CC(=O)NCCCN3CCCCC3)n2)cc1` gave an inhibition of 5%. `Cc1nc2ccccc2nc(C)c1=NOCc1ccc(Cl)cc1Cl` showed an inhibition of 29.6%. With `COc1ccc(NC(=O)C2(C)Cc3c(-c4cccc(NC(C)=O)c4)ccnc3O2)cc1` (centres undefined) the inhibition was -10.2%. In the case of `COc1ccc(-c2cc(C(=O)n3cnc4ccccc43)c3ccccc3n2)cc1`, the inhibition is reported as -64%. With `CC(C)(C)OC(=O)N1CCN(C(=O)c2[nH]c(C(F)(F)F)nc2-c2ccccc2)CC1` the inhibition was 5.18%. Work on `CC(=O)NN=C(C)c1ccc(NC(=O)C2CC2)cc1` yielded an inhibition of -1.94%. Work on `Cc1noc(C)c1COc1ccc(C(=O)NCCOc2ccccc2)cc1` yielded an inhibition of -115%. Compound `COc1ccc(NC(=O)C(C)SCc2ccccc2)cc1` (centres undefined) has an inhibition of -27.6%. `Cc1cccc(N2CC(C(=O)Nc3ccccc3N3CCCC3)CC2=O)c1C` (centres undefined) showed an inhibition of 20.1%. With `Cn1c(=O)[nH]c(=O)c2c1nc(N1CCN(C(c3ccccc3)c3ccccc3)CC1)n2CCO` the inhibition was 74.6% (active). For `CC(C)(C)c1ccc(S(=O)(=O)NC(=O)C2(C)CCN2C(=O)CC2CC2)cc1` (centres undefined), the inhibition was -3.67%. `COc1ccc(CNC(=O)c2ccc(-c3cccnc3)c3ccoc23)cc1OC` gave an inhibition of 10.8%. For `O=C(c1ccccc1)N1CCN(c2cc(-c3ccccc3)nc3cc(-c4cccc(Cl)c4)nn23)CC1`, the inhibition was 16.8%. Work on `Nc1nonc1-n1nnc(C(=O)N/N=C\c2ccncc2)c1CN1CCCCC1` yielded an inhibition of 23.4%. In the case of `CC1CCN(c2nc3c(c(=O)[nH]c(=O)n3C)n2CCCc2ccccc2)CC1`, the inhibition is reported as -2.12%. Compound `CCC(C)Sc1nc2c(c(=O)[nH]c(=O)n2C)n1CC(O)COc1cccc2ccccc12` (centres undefined) has an inhibition of 12.2%. In the case of `CC1=C(C(=O)N(C(C)C)C(C)C)CC(CC(=O)NCC2CCCCC2)C(=O)N1Cc1ccccc1` (centres undefined), the inhibition is reported as 11.2%. `CSCCC(c1nnnn1Cc1ccccc1)N1CCN(C/C=C/c2ccccc2)CC1` (centres undefined) showed an inhibition of 11.4%. In the case of `O=C(NC1=CC(=O)c2ccccc2C1=O)c1ccccc1`, the inhibition is reported as 106% (active). With `COc1ccc(NC(=O)c2cc(-c3cc(OC)c(OC)c(OC)c3)nc3ccccc23)c(OC)c1` the inhibition was 50.8% (active). Compound `CC12CCC(=O)C=C1CCC1C2C(O)CC2(C)C1CCC2(O)C(O)CO` (centres undefined) has an inhibition of 10.9%. Compound `Cc1ccccc1Cn1c(C)c(C(=O)NCc2cccc(C(F)(F)F)c2)sc1=O` has an inhibition of -0.27%. Compound `COCCNc1nc(NCc2ccc(NC(C)=O)cc2)c2sccc2n1` has an inhibition of 20.4%. For `CCc1nc2ccc(C(=O)Nc3cc(-c4ccccc4)ccc3OC)cn2c1N(CC)CC(=O)N(C)C`, the inhibition was -22.1%. With `CCOC(=O)C1=CC[C@@H](c2ccncc2)N(S(=O)(=O)c2ccc(C)cc2)C1` the inhibition was 27.8%. For `Cc1ccc(C(=O)O/N=C(\N)c2ccccn2)cc1Cl`, the inhibition was 62.4% (active). Work on `CC(NC(=O)C(C)(C)C)C(c1cccs1)N1CCN(Cc2ccccc2)CC1` (centres undefined) yielded an inhibition of 3.48%. Compound `Cc1ccc(NC(=O)O/N=C/c2cccc([N+](=O)[O-])c2)cc1` has an inhibition of -85.8%. `O=C(Nc1ccc(S(=O)(=O)Nc2nccs2)cc1)c1cc(-c2ccncc2)nc2ccccc12` gave an inhibition of 11.9%. Compound `CCc1nc2c(OCc3ccccc3)cccn2c1N(C)C(=O)c1ccco1` has an inhibition of 11.6%. For `CCc1ccc(-c2cc3c(=O)n(CC(=O)NCCCN4CCN(Cc5ccccc5)CC4)nc(C)n3n2)cc1`, the inhibition was 105% (active). In the case of `CCCCc1nc2ccc(F)cc2cc1C`, the inhibition is reported as 6.65%. `CCC(=O)N(Cc1ccccc1)c1ccccn1` showed an inhibition of 13.9%. `CCNC(=O)C1CCCN(C(=O)c2ccc(OC)cc2OC)CC1` (centres undefined) showed an inhibition of -2.59%. With `O=C(Nc1ccc(F)cc1)C1CCN(C(=O)c2ccc([N+](=O)[O-])cc2)CC1` the inhibition was 17.8%. With `O=c1oc2ccccc2cc1-c1cn(-c2ccccc2)c(=S)[nH]1` the inhibition was 98.7% (active). For `Clc1ccc(-c2cc(C3CCNCC3)[nH]n2)c(Cl)c1`, the inhibition was 58.7% (active). In the case of `CC(C)C[C@H]1CNC(=S)N1C[C@H]1CCCN1C[C@H](Cc1ccc(O)cc1)N1C[C@H](Cc2ccc(O)cc2)N(CC2CCCCC2)C1=S`, the inhibition is reported as 99.5% (active). In the case of `CC1(C(=O)NS(=O)(=O)c2ccc3ccccc3c2)CCN1C(=O)C1(c2ccc(Cl)cc2)CCC1` (centres undefined), the inhibition is reported as -9.9%. With `COc1ccc(Cl)cc1NC(=O)CCS(=O)(=O)c1ccc(Br)cc1` the inhibition was 21.8%. With `c1ccc(C[C@H]2CNCCN2CCC23CC4CC(CC(C4)C2)C3)cc1` the inhibition was 96.8% (active). `CC(=O)Nc1cccc(Nc2ccc(C#N)cc2)c1` gave an inhibition of -24.3%. `COc1cccc(-n2c(=S)[nH]c3c(oc4ccccc43)c2=O)c1` showed an inhibition of -22.9%. With `CC(C)(C)c1nnc2sc(SCC(O)=C(C#N)c3nc4ccccc4[nH]3)nn2c1=O` the inhibition was 20.3%. For `CCCC[C@@H]1CN=C(N)N1CCCC`, the inhibition was 6.54%. With `COc1ccc(OCC(O)CN(C)C(=O)C(C)Oc2ccccc2)cc1` (centres undefined) the inhibition was 9.53%. Work on `CSCCC(NS(=O)(=O)c1ccc2c(c1)oc(=O)n2C)C(=O)NC1CCCc2ccccc21` (centres undefined) yielded an inhibition of 3.82%. With `O=C(Cc1cccc2ccccc12)NNC(=O)Nc1ccc(Cl)cc1` the inhibition was -102%. `CC1(C(=O)NS(=O)(=O)c2ccc(Cl)cc2)CCN1C(=O)CC1CCCC1` (centres undefined) showed an inhibition of 8.85%.
